Rows were chosen to be rich in hits. Some 4.2% of all compounds tested hit in one or more screens of this group.
TIM10 inh – TIM10 yeast growth inhibition; S. cerevisiae TIM10 strain growth, BacTiter-Glo luminescence, 24 h; inhibition, % at 10 µM; 330,000 compounds, 1.4% hits; AID 463195;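 active = inhibition of 40% or more at the single tested concentration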;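 also: wild-type TIM10 isogenic control strain grown at permissive 25 °C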
V-ATPase pHluor – regulators of yeast V-ATPase proton transport; S. cerevisiae, pHLuorin cytosolic pH fluorescence; response, % at 10 µM; 350,000 compounds, 0.37% hits; in the data active = response mostly above about 7.3%, no sharp cut-off; inactive = mostly below about 5.4%; also: actives read high
NALP1 yeast inh – NALP1 inhibition; S. cerevisiae NALP1/ASC/caspase-1 growth, X-gal OD620, 72 h; inhibition, % at 10 µM; 280,000 compounds, 0.61% hits; AID 2071; in the data active = inhibition mostly above about 24%, no sharp cut-off; inactive = mostly below about 32%
tim23-1 inh – tim23-1 yeast growth inhibition; S. cerevisiae tim23-1 growth, BacTiter-Glo luminescence, 24 h; inhibition, % at 20 µM; 330,000 compounds, 1.3% hits; AID 463212;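 active = growth inhibition of the mutant yeast at or above 50%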;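 also: temperature-sensitive mutant grown at 25 °C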
tim10-1 inh – growth inhibitors of tim10-1 mutant yeast | 330,000 compounds, 2.2% hits | inhibition, % at 20 µM | S. cerevisiae tim10-1 ts strain growth, BacTiter-Glo, 24 h;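 active = inhibition of at least 40%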;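 also: mutant grown at 25 °C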
NLRP3 yeast inh – NALP3 inhibition in yeast | Yeast reconstituted NLRP3/ASC/caspase-1, beta-gal luminescence, 24 h | inhibition, % at 10 µM | 330,000 compounds, 0.39% hits;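 active = inhibition of 50% or more; inactive = inhibition below 50%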
VATPase regulator – modulates yeast V-ATPase proton transport; S. cerevisiae pHLuorin cytosolic pH; response, % at 10 µM; shares compounds with V-ATPase pHluor; 980 compounds, 2% hits; in the data active = response above about 24%
Of the large screens only hits and unclear results are named; the others gave an inactive call (follow-up assays come after a bar, where shown).

Cc1nc(C(=O)Nc2ccc(Cl)cc2)sc1C1(C)CC(c2cccc([N+](=O)[O-])c2)=NO1 (configuration not stated)	V-ATPase pHluor 10.0 (no result: NALP1 yeast inh) | VATPase regulator inactive
O=C(CCSc1ccc(Cl)cc1)NC1CCCCC1	V-ATPase pHluor 13 | VATPase regulator inactive
O=S(=O)(c1ccc(SCCOc2ccccc2Cl)nc1)N1CCCC1	none (no result: NALP1 yeast inh)
COC1(OC)N=C(NC(=O)Nc2ccccc2)C2(C#N)C(c3ccccc3)C12C#N (configuration not stated)	none
O=C(COC(=O)c1ccc([N+](=O)[O-])o1)Nc1ccc(F)cc1	none (no result: NALP1 yeast inh)
COc1ccc(OCC(=O)O/N=C(\N)c2ccc(OC)cc2)cc1	none
Oc1ccc(F)cc1-c1cc(-c2ccc3c(c2)OCCO3)n[nH]1	none
O=C(Cn1c(S(=O)(=O)Cc2ccccc2)nc2ccccc21)N1CCCCC1	none
CC(=O)Nc1ccc(N2C(=O)c3cccc(NC(C)=O)c3C2=O)cc1	none
COn1c(=O)c(-c2ccccc2)[n+]([O-])c2ccccc21	none
O=C(O)c1ccc(-c2nnc(-c3ccc([N+](=O)[O-])cc3)o2)cc1	V-ATPase pHluor 9.4 | VATPase regulator inactive
CNC(=O)c1sc(N2N=C3/C(=C\c4ccccc4)CCCC3C2c2ccccc2)nc1C (configuration not stated)	none (no result: TIM10 inh, NALP1 yeast inh, tim23-1 inh, tim10-1 inh, NLRP3 yeast inh)
COc1cccc(/C=C2\SC(N3CCCC(C)C3)=NC2=O)c1OC (configuration not stated)	none
CN(c1ccccc1C(=O)Nc1cccnc1)S(C)(=O)=O	none (no result: NALP1 yeast inh)
O=C(O)c1cc(-c2ccc(Cl)c(Cl)c2)n(-c2ccc(F)cc2)n1	V-ATPase pHluor 12 | VATPase regulator inactive
CC(c1ccon1)N(C)Cc1c(C(=O)N(C)Cc2ccccc2)nc2ccccn12 (configuration not stated)	V-ATPase pHluor 8.1 | VATPase regulator inactive
Cc1ccc(C2=N/C(=C\c3c(C)nn(-c4ccccc4)c3N3CCCC3)C(=O)O2)cc1	V-ATPase pHluor 71 | VATPase regulator inactive
COc1ccc(CNCC(O)(c2ccccc2)c2ccc(Cl)cc2)cc1 (configuration not stated)	V-ATPase pHluor 11, NALP1 yeast inh 57 | VATPase regulator inactive
Cc1oc(C(C)(C)C)cc1C(=O)Nc1cccc(/C=C\C(=O)O)c1	V-ATPase pHluor 14 | VATPase regulator inactive
Cc1nc2c(-c3ccc(F)cc3)c(C)nn2c(C)c1CCC(=O)N1CCN(c2ccccc2)CC1	V-ATPase pHluor 12 | VATPase regulator inactive
C/C(=N\NC(=O)CNC(=O)C1COc2ccccc2O1)c1ccco1 (configuration not stated)	none
COc1ccc(-c2nc(N3CCCCCC3)sc2C(=O)c2ccccc2)cc1	none
C[C@H](CO)N1C[C@H](C)[C@@H](CN(C)S(=O)(=O)c2ccc(C#N)cc2)OCc2cnnn2CCCC1=O	V-ATPase pHluor 4.1 (no result: TIM10 inh, NALP1 yeast inh, tim23-1 inh, tim10-1 inh, NLRP3 yeast inh) | VATPase regulator inactive
COc1ccc(CC(=O)Nc2nc(C(C)(C)C)cs2)cc1	none
COc1ccc(N2C[C@H](CSC)[C@@H](CC(=O)Nc3ccccc3)C2=O)cc1	V-ATPase pHluor 7.0 (no result: TIM10 inh, NALP1 yeast inh, tim23-1 inh, tim10-1 inh, NLRP3 yeast inh) | VATPase regulator inactive
COc1ccc(N2C(=NC(=O)C3CCCCC3)SC3CS(=O)(=O)CC32)cc1 (configuration not stated)	V-ATPase pHluor 8.0 | VATPase regulator inactive
COc1ccc(CC(=O)Nc2cc(Cl)ccc2C(=O)O)cc1	none
CC(NC(=O)c1ccc(Cl)cc1)C1CC2CCC1C2 (configuration not stated)	none
CS(=O)(=O)Oc1ccccc1/C=C1/N=C(c2ccc(F)cc2)OC1=O	none
COC(=O)c1[nH]c2c(c1C)C(=O)CC(c1cccc(OC)c1)C2 (configuration not stated)	V-ATPase pHluor 13 | VATPase regulator inactive
COc1cccc(S(=O)(=O)N(C)C[C@@H]2OCc3cnnn3CCCC(=O)N([C@H](C)CO)C[C@@H]2C)c1	V-ATPase pHluor 7.5 (no result: TIM10 inh, NALP1 yeast inh, tim23-1 inh, tim10-1 inh, NLRP3 yeast inh) | VATPase regulator inactive
CCCCCCO	none (no result: NALP1 yeast inh)
C#CCN1C(C)=C(C(=O)OC)C(c2cccc([N+](=O)[O-])c2)C(C(=O)OCC)=C1C (configuration not stated)	none (no result: NALP1 yeast inh)
C=CCn1c(SCC(=O)Nc2c(C)n(C)n(-c3ccccc3)c2=O)nc2scc(-c3ccccc3)c2c1=O	V-ATPase pHluor 13 | VATPase regulator inactive
Cc1cccn2c(=O)c(/C=C(\C#N)C(=O)NC3CCS(=O)(=O)C3)c(N3CCC(C)CC3)nc12 (configuration not stated)	V-ATPase pHluor 15 (no result: NALP1 yeast inh) | VATPase regulator inactive
O=C(NC(=S)Nc1ccccc1Cl)c1ccco1	none
O=[N+]([O-])c1cc([N+](=O)[O-])c(N2CCCCCC2)cc1NCCO	V-ATPase pHluor 8.3 | VATPase regulator inactive
Cc1cc(C(=O)O/N=C(\N)c2ccncc2)ccc1[N+](=O)[O-]	none
CN(C)CCNc1c2c(c(C#N)c3nc4ccccc4n13)CCCC2	none
Cc1cc(C)n(CC(=O)Nc2ccccc2)n1	V-ATPase pHluor 11 | VATPase regulator inactive
CCn1c2ccccc2c2nc3cc(OC)c(OC)cc3nc21	none
CN1CCN(S(=O)(=O)c2cccc(C#N)c2)C(c2ccccc2)C1 (configuration not stated)	V-ATPase pHluor 12 (no result: NALP1 yeast inh) | VATPase regulator inactive
Cc1ccc(NS(=O)(=O)c2ccc3c(c2)N(C)CCO3)cc1	none
Clc1ccc(CSC2=NCCCN2)cc1Cl	none | VATPase regulator inactive
CN(CC(=O)Nc1ccc(F)cc1[N+](=O)[O-])Cc1ccccc1	V-ATPase pHluor 7.9 | VATPase regulator inactive
Clc1ccccc1CSC1=NCCCN1	none | VATPase regulator inactive
C[C@@H]1Cn2cnc(C(=O)N[C@@H](C)c3ccccc3)c2C(=O)N1	V-ATPase pHluor 4.2 (no result: TIM10 inh, NALP1 yeast inh, tim23-1 inh, tim10-1 inh, NLRP3 yeast inh) | VATPase regulator inactive
CN(Cc1nc(C(c2ccccc2)c2ccccc2)no1)CC1COCCO1 (configuration not stated)	V-ATPase pHluor 11 | VATPase regulator inactive
CCOc1ccccc1NC(=O)NNC(=O)c1ccc2ccccc2c1	V-ATPase pHluor 13 | VATPase regulator inactive
O=C(/C=C/c1ccc(Br)cc1)NC(=S)NNC(=O)c1ccco1	none
S=c1[nH]nc(COc2ccccc2)n1C1CCCCC1	none
CN(CC(=O)NC1CCCCC1)S(=O)(=O)c1ccc(Cl)cc1	V-ATPase pHluor 11 (no result: NALP1 yeast inh) | VATPase regulator inactive
CN1/C(=C\C(=O)COC(=O)c2nccnc2N)C(C)(C)c2ccccc21	none (no result: NALP1 yeast inh)
Cc1ccc(C(=O)OCC(=O)NCc2cccs2)cc1	V-ATPase pHluor 9.9 | VATPase regulator inactive
O=C(CSc1ccccc1)N1CCN(C(=O)c2ccco2)CC1	none
COc1ccc(C2=NS(=O)(=O)N(C)C(C(=O)NC3CCCCC3)=C2)cc1	V-ATPase pHluor 11 | VATPase regulator inactive

From PubChem BioAssay
